According to the supplement of paper PMC4723716:
± gives the uncertainty stated by the source. The full ranking holds about 9,900 compounds; the median of “viability index relative to DMSO control” is about 1, and the lowest 2% start at about 0.85. The full list was thinned out, with the lowest values kept by preference.

Test system: Plasmodium falciparum NF54 stage V gametocytes
Test: viability index relative to DMSO control (fraction); higher = less gametocyte killing
Settings: 2.5 µM, incubation time: 72 h
In short: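 In 1,536-well plates, 10 µl of serum-free medium holding P. falciparum NF54 stage V gametocytes (0.75% gametocytemia, 1.25% hematocrit) received compound at 2.5 µM for 72 hr at 37°C in low oxygen. After one to two hours with 3 µl of 2.5 µM MitoTracker Red CMXRos containing 0.13% saponin, red particles of 20–70 µm2 were counted in a single field per well. Viability index is reported as the particle count over the plate mean of wells treated with solvent only.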

[1] = library set: Broad Institute DOS
[2] = library set: Broad Institute Blood Stage

SMILES | viability index [1] | viability index [2]
C[C@H]1CN([C@@H](C)CO)S(=O)(=O)c2ccc(C#Cc3cccc(F)c3)cc2O[C@H]1CN(C)S(=O)(=O)c1cn(C)cn1 | 1.04 ± 0.054 | –
C[C@@H]1CN([C@@H](C)CO)C(=O)c2ccccc2-c2ccccc2CO[C@@H]1CN(C)Cc1cccnc1 | 1.049 ± 0.005 | –
C[C@H]1CN([C@@H](C)CO)C(=O)c2c(c3ccccc3n2C)-c2ccccc2CO[C@H]1CN(C)S(=O)(=O)c1ccc(C(F)(F)F)cc1 | – | 0.705 ± 0.04
C/C=C/c1ccc([C@@H]2[C@@H]3CN(S(=O)(=O)c4ccccc4F)C[C@H]2N3)cc1 | 0.904 ± 0.016 | –
COCC(=O)N1C[C@@]2(C1)CN([C@H](CO)c1[nH]c3cc(OC)ccc3c21)C(=O)Nc1ccccc1F | 1.03 ± 0.071 | –
C[C@@H]1CN([C@H](C)CO)C(=O)c2cc(NC(=O)C3CCCCC3)ccc2O[C@@H](C)CCCCO[C@@H]1CN(C)C(=O)CCC(F)(F)F | 0.817 ± 0.26 | –
CCc1cnc(N2[C@H](C#N)[C@H](c3ccc(C#Cc4ccccc4F)cc3)[C@H]2CO)s1 | 0.8872 ± 0.0045 | –
COc1ccc2c3c([C@H](CO)NC[C@]33CN(Cc4ccc(cc4)-c4ccccn4)C3)n(C)c2c1 | 0.934 ± 0.11 | –
COc1ccc2c3c([C@H](CO)N(Cc4nccs4)C[C@]33CCN(CC4CCCC4)CC3)n(C)c2c1 | 0.841 ± 0.028 | –
COc1cccc(CN2C[C@@]3(C2)CN([C@@H](CO)c2[nH]c4cc(OC)ccc4c32)C(=O)C2CC2)c1 | 0.956 ± 0.11 | –
C/C=C/c1ccc2n(c1=O)C[C@@H]1N[C@H]2[C@H](C(=O)NC2CCCC2)[C@H]1CO.C/C=C\c1ccc2n(c1=O)C[C@@H]1N[C@H]2[C@H](C(=O)NC2CCCC2)[C@H]1CO | 1.04 ± 0.018 | –
Cc1noc(C)c1NC(=O)N(C)C[C@H]1Oc2ccc(NC(=O)Cc3cn(C)c4ccccc34)cc2CC(=O)N([C@H](C)CO)C[C@@H]1C | 1.04 ± 0.045 | –
O=C(Nc1cccc(F)c1)N1CCCCN2[C@H](CO)[C@H](c3ccc(C#Cc4cccnc4)cc3)[C@@H]2C1 | 1.05 ± 0.024 | –
O=C(c1ccc2c(c1)OCO2)N1C[C@@H]2N[C@H](C1)[C@@H]2c1ccc(/C=C/c2ccccc2)cc1 | 0.731 ± 0.086 | –
CO[C@@H]1CN(C)C(=O)c2cc(NC(=O)Nc3cccc(Cl)c3)ccc2OC[C@H](C)N(C(=O)Nc2c(C)noc2C)C[C@H]1C | 1.07 ± 0.019 | –
OC[C@H]1[C@@H](c2ccc(C#Cc3ccccc3F)cc2)[C@H]2CN(CC3CCOCC3)CCCCN21 | 0.938 ± 0.011 | –
Cc1ccccc1-c1ccc([C@@H]2[C@@H]3CN(S(=O)(=O)Cc4ccccc4)C[C@H]2N3)cc1 | 0.854 ± 0.034 | –
O=C(C[C@H]1CC[C@H](NS(=O)(=O)c2ccc(F)cc2)[C@@H](CO)O1)N1CCN(c2ccccc2)CC1 | 1.09 ± 0.13 | –
Cc1noc(C)c1S(=O)(=O)N(C)C[C@@H]1OCCCC[C@H](C)Oc2ccc(NC(=O)CCC(F)(F)F)cc2C(=O)N([C@@H](C)CO)C[C@H]1C | 1.03 ± 0.09 | –
COc1ccc(S(=O)(=O)Nc2ccc3c(c2)C(=O)N([C@@H](C)CO)C[C@@H](C)[C@H](CN(C)S(=O)(=O)c2ccc(Cl)cc2)OCCCC[C@H](C)O3)cc1 | 0.9073 ± 0.0032 | –
C[C@@H]1CCCCO[C@@H](CN(C)C(=O)C2CCCCC2)[C@@H](C)CN([C@@H](C)CO)C(=O)c2cc(NS(=O)(=O)c3ccccc3)ccc2O1 | 1.08 ± 0.023 | –
CCS(=O)(=O)Nc1ccc2c(c1)C(=O)N(C)[C@@H]1CC[C@H](CC(=O)N[C@@H]3CCN(Cc4ccccc4)C3)O[C@@H]1CO2 | 1.05 ± 0.04 | –
CN1C(=O)c2cc(NC(=O)c3ccc4c(c3)OCO4)ccc2OC[C@H]2O[C@@H](CC(=O)O)CC[C@@H]21 | 1.11 ± 0.071 | –
COc1ccc(-c2ccc([C@H]3[C@@H]4CN(S(=O)(=O)c5ccccc5C)C[C@H]3N4)cc2)cc1 | 0.916 ± 0.068 | –
Cc1noc(C)c1S(=O)(=O)N(C)C[C@@H]1OCc2cn(nn2)CCCC(=O)N([C@@H](C)CO)C[C@H]1C | 1.03 ± 0.014 | –
CO[C@H]1CN(C)C(=O)c2ccc(NC(=O)c3cc(C)on3)cc2OC[C@H](C)NC[C@H]1C | 0.98 ± 0.029 | –

SMILES | viability index [1] | viability index [2]
COc1ccc2c3c([nH]c2c1)[C@@H](CO)N(C[C@]31CCN(CC1)C(C)=O)C(C)=O | 0.9689 ± 0.0023 | –
Cc1ccc(S(=O)(=O)N(C)C[C@H]2Oc3cc(C#CC4CCCC4)ccc3S(=O)(=O)N([C@@H](C)CO)C[C@H]2C)cc1 | 0.713 ± 0.03 | –
COc1ccccc1CN1C[C@@H](C)[C@H](OC)CN(C)C(=O)c2cc(NC(=O)Nc3ccccc3OC)ccc2OC[C@H]1C | 1.02 ± 0.091 | –
C[C@H](CO)N1C[C@H](C)[C@H](CN(C)Cc2ccc3c(c2)OCO3)Oc2ncc(-c3cccc(C(F)(F)F)c3)cc2C1=O | 0.976 ± 0.025 | –
CC(C)CC#Cc1ccc([C@@H]2[C@@H](CO)N3CCCCN(C(=O)Nc4ccccc4)C[C@@H]23)cc1 | 1 ± 0.15 | –
O=S(=O)(c1ccccc1)N1CCCCN2[C@H](C1)[C@H](c1ccc(C#CC3CCCC3)cc1)[C@@H]2CO | 1.03 ± 0.031 | –
COc1cccc(-c2ccc([C@H]3[C@H]4CNC[C@@H]3N4CC3CCCCC3)cc2)c1 | 0.963 ± 0.029 | –
C[C@@H]1CN([C@H](C)CO)C(=O)c2cc(C#Cc3ccccc3)cnc2O[C@H]1CN(C)C(=O)c1ccccc1 | 0.965 ± 0.019 | –
C[C@H](CO)N1C[C@H](C)[C@H](CN(C)C(=O)NC2CCCCC2)Oc2ncc(-c3cccc(F)c3)cc2C1=O | 1.01 ± 0.084 | –
N#C[C@@H]1[C@H](c2ccccc2-c2cccc(F)c2)[C@H](CO)N1C(=O)CN1CCOCC1 | 1.15 ± 0.068 | –
Cc1noc(C)c1S(=O)(=O)N(C)C[C@H]1OCc2cn(nn2)CCCC(=O)N([C@H](C)CO)C[C@@H]1C | 0.952 ± 0.014 | –
Cc1noc(C)c1S(=O)(=O)N(C)C[C@H]1OCCCC[C@H](C)Oc2ccc(NS(=O)(=O)c3cn(C)cn3)cc2C(=O)N([C@H](C)CO)C[C@@H]1C | 1.08 ± 0.019 | –
CCS(=O)(=O)Nc1ccc2c(c1)C(=O)N(C)[C@@H]1CC[C@H](CC(=O)NC3CCCCC3)O[C@@H]1CO2 | 0.905 ± 0.12 | –
CCC(=O)N1[C@H](CO)[C@@H]2c3ccccc3N(C(=O)c3cnccn3)C[C@@H]21 | 0.908 ± 0.3 | –
COc1ccccc1C#Cc1ccc([C@@H]2[C@H](CO)N3CCCCN(C(=O)C4CCC4)C[C@@H]23)cc1 | 0.967 ± 0.025 | –
C[C@H](CO)N1C[C@H](C)[C@@H](CN(C)C(=O)C2CCCCC2)Oc2ncc(/C=C/c3ccccc3)cc2C1=O | – | 0.735 ± 0.028
COc1ccc2c3c([C@H](CO)N(Cc4ccccc4Cl)C[C@]33CN(C3)C(=O)CN(C)C)n(C)c2c1 | 0.782 ± 0.042 | –
C[C@@H]1CN([C@H](C)CO)C(=O)c2cc(NS(=O)(=O)c3cn(C)cn3)ccc2O[C@@H](C)CCCCO[C@@H]1CN(C)Cc1ccc2c(c1)OCO2 | 1.15 ± 0.07 | –
O=C(c1cnccn1)N1CC(=O)N2[C@@H](CO)[C@H](c3ccc(-c4cccc(F)c4)cc3)[C@@H]2C1 | 1 ± 0.049 | –
O=C(Cc1ccccc1)N1CC(=O)N2[C@H](CO)[C@H](c3ccc(C#CCc4ccccc4)cc3)[C@H]2C1 | – | 0.699 ± 0.1
CC(C)NC[C@@H]1[C@H](c2ccc(C3=CCCCC3)cc2)[C@H](CO)N1S(C)(=O)=O | 0.996 ± 0.022 | –
Cc1ccc(S(=O)(=O)N2CC[C@@H]3[C@H](CO)Nc4ccc(-c5cccc(C(=O)N(C)C)c5)cc4[C@@H]32)cc1 | 0.77 ± 0.034 | –
COc1ccc(C#Cc2cccc(-c3nc(C(=O)N4CCN(Cc5ccccc5)CC4)cc4c3[C@@H](CCO)N(S(=O)C(C)(C)C)C4)c2)cc1OC (stereo partly drawn) | 0.826 ± 0.14 | –
C[C@H]1CN([C@@H](C)CO)C(=O)c2ccccc2-c2ccccc2CO[C@H]1CN(C)Cc1cccc2c1OCCCO2 | 0.825 ± 0.16 | –
O=C(C[C@@H]1C=C[C@@H](NC(=O)C2CCC2)[C@@H](CO)O1)NC1CCCCC1 | 1.16 ± 0.096 | –
COc1ccc(NC(=O)N(C)C[C@H]2Oc3c(NC(=O)CCCCCC(=O)Nc4ccccc4N)cccc3C(=O)N([C@@H](C)CO)C[C@H]2C)cc1 | 0.645 ± 0.046 | –

SMILES | viability index [1] | viability index [2]
COc1ccc(NC(=O)N(C)C[C@H]2Oc3c(NC(=O)CCCCCC(=O)Nc4ccccc4N)cccc3C(=O)N([C@H](C)CO)C[C@H]2C)cc1 | 0.62 ± 0.082 | –
Cc1noc(C)c1NC(=O)N(C)C[C@@H]1Oc2cc(C#CCN(C)C)ccc2S(=O)(=O)N([C@@H](C)CO)C[C@H]1C | 0.947 ± 0.18 | –
COCC(=O)Nc1ccc2c(c1)C(=O)N(C)[C@@H]1CC[C@H](CC(=O)N3CCc4ccccc4C3)O[C@@H]1CO2 | 1.0023 ± 0.00098 | –
C[C@@H]1CN([C@@H](C)CO)C(=O)c2ccccc2-c2ccccc2CO[C@@H]1CN(C)Cc1ccccc1C(F)(F)F | 0.8276 ± 0.0015 | –
CN(C)C(=O)c1cccc(-c2ccc3c(c2)[C@@H]2[C@@H](CCN2C(=O)c2cnccn2)[C@H](CO)N3)c1 | 1.17 ± 0.072 | –
Cc1ccc(S(=O)(=O)Nc2ccc3c(c2)C(=O)N([C@@H](C)CO)C[C@@H](C)[C@@H](CN(C)S(=O)(=O)c2cccs2)OCCCC[C@@H](C)O3)cc1 | 1.13 ± 0.23 | –
N#C[C@H]1[C@@H](c2ccccc2)[C@@H](CO)N1C(=O)c1ccc2c(c1)OCO2 | 1.08 ± 0.022 | –
C[C@@H]1CN([C@H](C)CO)C(=O)c2cccc(NC(=O)NC3CCCCC3)c2O[C@@H]1CN(C)Cc1ccc(C(F)(F)F)cc1 | 0.977 ± 0.071 | –
CC(=O)N1CC2(C1)[C@@H](c1ccc(-c3ccc(F)cc3)cc1)[C@@H](CO)N2CC1CC1 | 1.08 ± 0.023 | –
Cc1ccc(S(=O)(=O)Nc2cccc3c2O[C@H](CN(C)C(=O)Nc2ccc(C(F)(F)F)cc2)[C@H](C)CN([C@H](C)CO)C3=O)cc1 | 1.07 ± 0.04 | –
COc1ccc2c3c([nH]c2c1)[C@@H](CO)N(Cc1nccs1)C[C@]31CN(Cc2ccncc2)C1 | 1.02 ± 0.079 | –
C[C@H]1CCCCO[C@H](CN(C)C(=O)Nc2cccc3ccccc23)[C@@H](C)CN([C@@H](C)CO)C(=O)c2cc(NC(=O)CCC(F)(F)F)ccc2O1 | 0.993 ± 0.057 | –
Cc1nn(C)cc1NC(=O)C[C@@H]1CC[C@@H]2[C@H](COc3ccc(NC(=O)c4cccc(F)c4)cc3C(=O)N2C)O1 | 1.15 ± 0.11 | –
CC(=O)NC[C@H]1[C@@H](c2ccc(C#Cc3ccccc3F)cc2)[C@@H](CO)N1C(C)=O | 1.05 ± 0.002 | –
CN1C(=O)c2cc(NC(=O)c3cnccn3)ccc2OC[C@H]2O[C@H](CC(=O)NCC3CCCCC3)CC[C@@H]21 | 0.959 ± 0.028 | –
COc1ccc(NC(=O)N2C[C@@H]3[C@H](c4ccccc42)[C@H](CO)N3Cc2ccccn2)cc1 | 0.993 ± 0.11 | –
O=C1CCC(=O)N[C@@H](c2ccccc2)C/C=C\CCN1 | 1.01 ± 0.087 | –
CC(C)(C)[S@@](=O)N1Cc2cc(C(=O)NCc3ccccc3F)nc(-c3cccc(-c4cncnc4)c3)c2[C@H]1CCO | 0.801 ± 0.1 | –
CC(C)(C)S(=O)N1Cc2cc(C(=O)NCc3ccc4c(c3)OCO4)nc(-c3cccc(-c4cccc(F)c4)c3)c2[C@@H]1CCO (stereo partly drawn) | 1.04 ± 0.015 | –
O=C(c1ccccn1)N1CC2(C1)[C@@H](c1ccccc1)[C@@H](CO)N2C(=O)C1CCCCC1 | 1.041 ± 0.0089 | –
C/C=C/c1ccc2n(c1=O)C[C@H]1[C@H](CO)[C@@H](C(=O)Nc3nccs3)N(Cc3cc(F)ccc3F)[C@@H]21.C/C=C\c1ccc2n(c1=O)C[C@H]1[C@H](CO)[C@@H](C(=O)Nc3nccs3)N(Cc3cc(F)ccc3F)[C@@H]21 | 1.07 ± 0.056 | –
O=C(C[C@H]1C[C@H]2c3cc(NC(=O)C4CCOCC4)ccc3O[C@H]2[C@H](CO)O1)NCc1cccnc1 | 1.086 ± 0.0019 | –
N#C[C@@H]1[C@H](c2ccccc2C2=CCCCC2)[C@H](CO)N1C(=O)CN1CCOCC1 | 1.17 ± 0.13 | –
COc1ccc(NC(=O)N(C)C[C@@H]2Oc3c(NC(=O)CCCCCC(=O)Nc4ccccc4N)cccc3C(=O)N([C@@H](C)CO)C[C@@H]2C)cc1 | 0.943 ± 0.058 | –
